SARS PLpro yeast – blocks SARS-CoV papain-like protease in a yeast assay; AID 485353; S. cerevisiae expressing SARS-CoV PLpro, growth rescue; 0.19% of 330,000 active; Potency, µM (titrated, usually from 32.9 µM), for inactives: at the top dose activity, positive = growth rescue, usual class: activators; also: potency is read from the fitted curve at half-maximal effect; 0% is about no effect; nearly all actives have a fitted effect of over 55% in size
NS1 function inh – inhibitors of influenza NS1 protein function | Potency, µM (series often up to 46.1 µM), without a hit: top-dose activity, positive = more growth | 0.4% of 270,000 active; also: potency is read from the fitted curve at half-maximal effect; actives are rising curves; nearly all actives have a fitted effect of over 50% in size
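Read-out: OD600 growth recovery of NS1-expressing budding yeast. Cells grown overnight at 30C in -URA glucose medium, washed, resuspended and diluted 1:100 in 2% galactose assay medium, pH 6.0. Same strain lacking NS1 served as positive control.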
Shiga toxin inh – blocks Shiga toxin action in Vero cells; Vero cells, Shiga toxin protein synthesis inhibition reporter; inhibition, % at 38.7 µM; AID 2315; 9.2% of 290,000 active; in the data active = inhibition mostly above about 28%, no sharp cut-off; inactive = mostly below about 43%; also: 0% is about no effect
Pf growth 96h – P. falciparum growth inhibition at 96 hours | P. falciparum luciferase reporter growth, 96 h | Potency, µM (series often up to 28.7 µM), for inactives: at the highest dose activity change, negative = inhibition, actives largely listed as inhibitors | 6.9% of 320,000 active; active = well fitted inhibition curve with a large enough effect; inconclusive = small, poorly fitted or top-dose-only effect, or another doubt; inactive = no such curve, though single readings can be large or run the other way; also: potency is read from the fitted curve at half-maximal effect; % is scaled to controls: 0 for no effect and ±100 for the full control effect
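Compounds incubated with erythrocytes infected by luciferase-expressing P. falciparum (2% hematocrit, 0.05% parasitemia final) for 96 hours, 37 C in 5% CO2. Growth inhibition scored as decreased luciferase luminescence.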
CHX counter – counter-screen for Shiga toxin inhibitors: cycloheximide protein synthesis inhibition; cell reporter, cycloheximide protein synthesis inhibition counterscreen; max response, %; 12% of 300,000 active; in the data active = max response mostly above about 13%, no sharp cut-off; inactive = mostly below about 14%; also: read at 38.3 µM for the half of the compounds with a filed dose; 0% is about no effect
Pf growth 48h – P. falciparum growth inhibition at 48 hours (one generation). P. falciparum luciferase growth in erythrocytes, 48 h. Potency, µM (titrated, usually from 28.7 µM), for the others: at the top dose activity change, negative = inhibition, most hits filed as inhibitors. 5.9% of 310,000 active; active = well fitted inhibition curve with a large enough effect; inconclusive = small, poorly fitted or top-dose-only effect, or another doubt; inactive = no such curve, though single readings can be large or run the other way; also: potency is read from the fitted curve at half-maximal effect; % is scaled to controls: 0 for no effect and ±100 for the full control effect
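Luminescence readout; reporter = integrated firefly luciferase in P. falciparum. RBC culture at 2% hematocrit, 0.1% parasitemia final, 37 C/5% CO2; decreased signal taken as growth inhibition.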
* = called active by the depositor; ? = inconclusive; / = no result shown; [ ] = dose if it differs, or a comment. This is a sample that favours compounds with a hit; in the whole collection about 21% have one here. Unless noted, calls follow the shape of the full dose curve.

SMILES	SARS PLpro yeast	NS1 function inh	Shiga toxin inh	Pf growth 96h	CHX counter	Pf growth 48h
Fc1ccccc1N1CCN(c2nc3ccccc3n3nnnc23)CC1	-1%	-16%	23	67%	14*	35%
COC(=O)CC(NC(=O)c1ccc(C)cc1)c1ccccc1 (stereo not given)	-9%	-104%	-11	242%	-3	/
COc1cc(NS(=O)(=O)c2ccc(Nc3nc(-c4cccc([N+](=O)[O-])c4)cs3)cc2)nc(OC)n1	14%	-2%	-2	?	-2	-12%
CC1Sc2ccc(S(=O)(=O)N3CCC(C(=O)NCc4ccccc4)CC3)cc2NC1=O (stereo not given)	-1%	4%	-7	1µM*	1	?
Cc1ccc(C(=O)NCC(=O)OCC(=O)Nc2ccc(Cl)cn2)cc1	-27%	/	/	-10%	/	-10%
CN1CCN(c2ccc(NC(=O)c3ccc(Br)o3)cc2)CC1	13%	10%	76*	?	30*	139%
O=C(CCCCCN1C(=O)c2cccc3cccc(c23)C1=O)NC1CCS(=O)(=O)C1 (stereo not given)	0%	0%	41	?	38	?
CCN1C(=S)SC(=O)C1=C1C=C(C)N(Cc2ccco2)C(C)=C1	7%	-39%	96*	-24%	55*	-7%
O=S(=O)(Nc1ccccn1)c1cc(Cl)ccc1Cl	0%	4%	4	22%	-5	/
CN1[C@@H]2CC[C@H]1CC(OC1c3ccccc3CCc3ccccc31)C2 (stereo not given in full)	/	/	/	?	/	4.7µM*
CCc1ccc(N(C(=O)c2csnn2)C(C(=O)NC(C)(C)CC)c2ccccn2)cc1 (stereo not given)	3%	/	-13	0%	9	-16%
CNC(=S)NCc1ccc2[nH]c3c(c2c1)CCCC3	1%	17%	9	56%[1.15 µM]	12	11%
Cc1cc(C)c(NC(=O)CSc2nccn2C)c(C)c1	10%	12%	20	0.074µM*	3	15%
Cc1ccc(NC(=O)CCOc2ccccc2)c(C)c1	-3%	-5%	39	78%	13*	-2%[0.00184 µM]
C=CCN(Cc1nc(-c2ccccc2)no1)C(=O)c1ccc2c(c1)OCO2	15%	-9%	-13	-3%	-2	12%
COc1ccc(-n2cc(C#N)c(=O)[nH]c2=O)cc1	-1%	4%	-10	65%[1.15 µM]	-3	?
Cc1oc(-c2cccc(Br)c2)[n+]([O-])c1C	1%	/	51	?	18	25%
C=C(C)c1cccc(C(C)(C)NC(=O)N2CCC(C(N)=O)CC2)c1	0%	/	-9	-9%	1	5%
Cc1ccc(N=Nc2ccc(N)cc2C)c(S(N)(=O)=O)c1	-1%	1%	94*	-18%	65*	-6%
COc1cccc(CN2CC(C(=O)N(C)C3CCOCC3)CCC2=O)c1 (stereo not given)	3%	6%	17	34%	14*	2%
COc1nc(N2CCOCC2)nc(C)c1[N+](=O)[O-]	-7%	5%	-4	12µM*	-2	-2%
CCC/C(C#CCCN1C(=O)c2ccccc2C1=O)=C1/c2ccccc2C(=O)N1c1ccccc1	-1%	/	/	/	/	/
O=C(NCc1ccc(F)cc1)C1CCN(S(=O)(=O)c2ccc3c(c2)OCCCO3)CC1	-8%	-20%	-9	?	-2	-8%
CCCCCCCn1ccc(=N)cc1	-3%	-10%	-11	/	-2	0.93µM*
COc1ccc(N2CCN(c3cc(C)nc4ccc(OC)cc34)CC2)cc1	1%	-9%	-12	?	-8	13µM*
SMILES	SARS PLpro yeast	NS1 function inh	Shiga toxin inh	Pf growth 96h	CHX counter	Pf growth 48h
Cc1ccc(NC(=O)CSc2nc3ccc(Nc4nc(N5CCOCC5)nc(N5CCOCC5)n4)cc3s2)cc1	8%	24%	7	?	5	?
Cc1ccc(-c2n[nH]c(=O)c3ccccc23)cc1S(N)(=O)=O	-2%	1%	-18	-9%	0	-19%
O=c1[nH]c2cc([N+](=O)[O-])cc([N+](=O)[O-])c2[nH]c1=O	/	/	-10	/	-9	/
COC(=O)c1[nH]c2ccc(Br)cc2c1NC(=O)CN1CCCCC1CCO (stereo not given)	-1%	16%	35	5.2µM*	-1	?
CCCC(=O)N(c1ccc(C(=O)O)cc1)c1nc(-c2ccccc2)c(C)s1	-1%	2%	6	5%	-2	?
O=C(N/N=C/c1ccc(-c2ccccc2)o1)c1ccccc1O	-2%	2%	40*	?	16	?

Screens deposited in PubChem by National Center for Advancing Translational Sciences (NCATS).
